Results on 94 molecules are retold here after PubChem BioAssay AID2524 (Sanford-Burnham Center for Chemical Genomics, 2010).

The structures appear in SMILES notation. Among all 330,000 compounds or so, about 540 (0.16%) were called active. Many of the other results were omitted from the sample, so actives are more common in it than they were. A number with no mark means an inactive call.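 The calls were made as follows: active = activation factor of the enzyme at least 2-fold when tested at 20 µM; inactive = the rest.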

In the experiment the target is Intestinal-type alkaline phosphatase (Homo sapiens) (UniProt P09923). In words: enzymatic activation of intestinal alkaline phosphatase – biochemical, luminescence, uHTS, primary screen (AID 2524). The conditions noted are these: purified human IAP, CDP-Star luminescence, 30 min; at 10 µM; active compounds read high; 1 = vehicle-only enzyme, 0 = enzyme-free background.
Intestinal-type alkaline phosphatase (Homo sapiens), sequence (P09923 whole entry, looked up): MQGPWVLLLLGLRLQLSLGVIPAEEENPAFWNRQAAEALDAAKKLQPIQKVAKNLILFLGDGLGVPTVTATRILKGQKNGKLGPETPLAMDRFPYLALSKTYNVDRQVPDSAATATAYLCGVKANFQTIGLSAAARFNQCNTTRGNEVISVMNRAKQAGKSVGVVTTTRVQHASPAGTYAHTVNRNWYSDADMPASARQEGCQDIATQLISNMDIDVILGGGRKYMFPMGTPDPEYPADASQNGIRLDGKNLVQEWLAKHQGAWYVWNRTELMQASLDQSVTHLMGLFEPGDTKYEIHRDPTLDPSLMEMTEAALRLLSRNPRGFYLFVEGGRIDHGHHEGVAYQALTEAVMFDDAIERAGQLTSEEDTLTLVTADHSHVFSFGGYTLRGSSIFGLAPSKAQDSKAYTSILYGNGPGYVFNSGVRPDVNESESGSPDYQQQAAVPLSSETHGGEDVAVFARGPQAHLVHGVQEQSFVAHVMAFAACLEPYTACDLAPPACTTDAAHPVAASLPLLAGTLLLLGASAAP
Consider `CC(C)CC(=O)Nc1nnc(S(=O)(=O)N(C)c2ccc(Cl)cc2)s1`, for which the activation factor was 0.968.

For `COC(=O)c1cccc(N(C(=O)CNC(=O)c2cccs2)C(C(=O)NCC2CCCO2)c2ccc(OC)c(OC)c2)c1` (centres undefined), the activation factor was 0.951.

Take `OC(COc1ccc(CN2CCSCC2)cc1)CN1CCCCC1` (centres undefined): the activation factor is 1.12.

As to `C[C@H](NC(=O)c1nc[nH]c1C(=O)NCC(=O)OC(C)(C)C)c1ccccc1`, the activation factor was 1.32.

As to `Cc1nn(CC2CC2)c(=O)n1N(C)c1ncc(C(F)(F)F)cc1Cl`, the activation factor is 0.985.

Turning to `C#CCOCCOCCOCCNc1nc(N2CCN(C(=O)CCCCCCCCCCNC(=O)[C@H](CCCCN)n3cc(C)nn3)CC2)nc(N2CCN(C(=O)CCCCCCCCCCNC(=O)[C@H](CO)n3cc(CCCSC)nn3)CC2)n1`, the activation factor is 1.1.

With `COc1cc(NS(=O)(=O)c2ccc(N/C=C(\C=O)c3nc4cc(Cl)ccc4o3)cc2)nc(OC)n1`, the activation factor is 1.26.

Take `CC(=O)NC1C(Oc2ccc(C=O)cc2)OC(COC(C)=O)C(OC(C)=O)C1OC(C)=O` (centres undefined): the activation factor was 1.03.

As to `OCCCN1c2ccccc2Nc2nnc(-c3ccccc3)cc21`, the activation factor was 2.48 (active).

On to `CN=C(Nc1cccc(S(=O)(=O)N2CCOCC2)c1)c1ccccc1`, for which the activation factor was 0.956.

On to `O=[N+]([O-])c1ccc2nc(-c3ccccn3)[nH]c2c1`, for which the activation factor is 1.4.

`Nc1ncnc2c1ncn2[C@@H]1O[C@H](CNCc2cccn2-c2nccs2)[C@@H](O)[C@H]1O`: the activation factor is 0.901.

As to `O=S(=O)(CCc1nc2ccccc2o1)c1ccc(Cl)cc1`, the activation factor was 0.959.

Regarding `O=C(Nc1cccc(-c2cccc(Cl)c2)c1)C1CCN(C2CCC2)CC1`, the activation factor was 4.26 (active).

With `CCN(CC)S(=O)(=O)c1ccc(Cl)c(C(=O)NCCN2CCOCC2)c1`, the activation factor is 1.07.

In the case of `Cc1ccc(CNC(=O)c2ccccc2CCc2ccccc2)cc1`, the activation factor is 0.921.

Turning to `COc1cccc2cc(C(C)N(CCCN3CCOCC3)C(=O)Nc3ccc(Cl)cc3)oc12` (centres undefined), the activation factor was 1.05.

Take `O=C(NC(=S)Nc1ccccc1C(=O)O)c1ccc(-c2ccc(Br)cc2)o1`: the activation factor was 0.945.

As for `Cc1ccc(Cl)c(NC(=O)CN(C)CC(=O)Nc2ccc(F)c(F)c2F)c1Cl`, the activation factor is 1.68.

Take `S=c1[nH]cc(-c2ccc(Cl)cc2)n1-c1ccccc1`: the activation factor was 1.42.

`COc1ccc(CC(=O)Nc2c3c(nn2-c2cccc(Cl)c2)CS(=O)C3)cc1` (centres undefined): the activation factor is 1.09.

For the molecule `CCC(C(=O)Nc1ccc2c(c1)OCCO2)c1ccccc1` (centres undefined), the activation factor was 0.871.

On to `CC(C)(C)OC(=O)NCCCCCNC(=O)c1nc[nH]c1C(=O)NCc1ccccc1`, for which the activation factor is 1.26.

As for `CCC(=O)Nc1ccc(C(=O)NNC(=O)c2ccc(Cl)cc2)cc1`, the activation factor was 1.31.

As to `CC1CC(C)(C)n2c(O)c(N=NC(N)=S)c3cccc1c32` (centres undefined), the activation factor was 0.927.

In the case of `CCOC(=O)c1ccc(NC(=O)c2nc[nH]c2C(=O)NCc2ccccc2)cc1`, the activation factor was 1.59.

Take `COc1ccc(C(=O)NNC(=O)c2cc(C)[nH]n2)cc1`: the activation factor is 1.61.

`O=C(Nc1ccccc1C(F)(F)F)N1CCCC1c1cccnc1` (centres undefined): the activation factor was 0.942.

In the case of `Cc1ccc(C(=O)COC(=O)CCCC(=O)NC2CCCCC2)cc1[N+](=O)[O-]`, the activation factor is 0.908.

Consider `COc1cccc(/C=N\NC(=O)C2=NNC(=O)C2C)c1O` (centres undefined), for which the activation factor is 2.88 (active).

Consider `Cc1cc(=O)n2nc(N3CCCC(C(=O)NCc4cccc(Cl)c4)C3)sc2n1` (centres undefined), for which the activation factor is 1.28.

Turning to `O=C(CSCc1ccccc1Cl)NNC(=O)c1ccccc1`, the activation factor is 1.25.

In the case of `CCN(CC(=O)Nc1c(F)cccc1F)C(=O)C1CCC1`, the activation factor was 1.05.

Consider `CCOc1ccc(NC(=O)CSc2nncn2C)cc1`, for which the activation factor is 3.82 (active).

In the case of `Cc1cnc(C(=O)OCC(=O)Nc2ccc(Cl)cc2Cl)cn1`, the activation factor was 1.07.

On to `COc1ccc(C(=O)NNc2cc(C)nc(NNC(=O)c3ccc(OC)cc3)n2)cc1`, for which the activation factor is 2.25 (active).

As for `O=C1COc2ccc(C(=O)CSc3ccc(Br)cc3)cc2N1`, the activation factor was 1.06.

In the case of `COc1ccc(NC(=O)CC2C(=O)OCC3CCCCN32)cc1Cl` (centres undefined), the activation factor is 1.01.

In the case of `Cc1ccc(CN2CCC(n3nccc3NC(=O)CCCc3ccccc3)CC2)o1`, the activation factor was 1.13.

For the molecule `CCOCCCn1c(SCC(=O)Nc2cc(OC)ccc2OC)nc2ccccc2c1=O`, the activation factor was 0.95.

With `CCOC(=O)CNC(=O)/C=C/c1c(Cl)cccc1Cl`, the activation factor was 0.968.

Turning to `CCCCN1C(=O)CC(N2CCOCC2)C1=O` (centres undefined), the activation factor is 1.04.

As to `CN(C)C(=O)c1cccn(Cc2cccc(C(F)(F)F)c2)c1=O`, the activation factor is 1.24.

In the case of `CSCCNC(=O)c1ccc2nc(Cc3ccccc3F)oc2c1`, the activation factor was 1.11.

Consider `Cc1cccc(CN2CCC(CNC(=O)Nc3ccc(F)c(Cl)c3)CC2)c1`, for which the activation factor is 1.31.

Regarding `CC(C)c1ccc(NC2CCCN(C(=O)c3ccncc3)C2)cc1` (centres undefined), the activation factor is 0.926.

Regarding `CN1C(=O)C2(OCCCO2)c2cc(Cl)ccc21`, the activation factor was 0.939.

For `CCOc1ccc(C(=O)COC(=O)c2ccc(-n3cnnn3)cc2)cc1`, the activation factor was 1.05.

For `Cc1ccc(NC(=O)CCN2C(=O)c3ccccc3C2=O)cc1C`, the activation factor is 0.917.

Regarding `C=CCOc1cccc(CNn2cn[nH]c2=S)c1`, the activation factor was 0.895.

In the case of `Cc1ccccc1NC(=O)Cn1cc(C(=O)C2CC2)c2ccccc21`, the activation factor was 1.02.

As for `Cn1cc(S(=O)(=O)N2CCN(c3ccc(F)cc3)CC2)c(=O)n(C)c1=O`, the activation factor is 1.04.

Turning to `COc1cc(CN2CCC(n3nccc3NC(=O)CCCc3ccccc3)CC2)ccc1O`, the activation factor was 1.47.

On to `N=c1c2c(-c3ccccc3)c(-c3ccccc3)n(Cc3ccccc3)c2ncn1CCCO`, for which the activation factor was 1.11.

On to `Cc1ccccc1C(=O)NCC(c1ccco1)N1CCc2ccccc21` (centres undefined), for which the activation factor is 0.802.

As to `O=C(O)CCC(=O)Nc1ccc(OCC2CCCO2)cc1` (centres undefined), the activation factor is 0.853.

Turning to `CCC(C(=O)Nc1ccc(C(C)C)cc1)c1ccccc1` (centres undefined), the activation factor was 2.92 (active).

In the case of `COc1cc(NC(=O)COC(=O)c2cnc(C)cn2)c(C)cc1[N+](=O)[O-]`, the activation factor was 2.53 (active).

With `Cc1cccc(NC(=O)c2nc[nH]c2C(=O)NCC(=O)OCc2ccccc2)c1`, the activation factor was 1.09.

Consider `C=Cn1cc[n+](CC(=O)c2ccc(OC)c(OC)c2)c1`, for which the activation factor was 0.894.

Regarding `Cn1nnnc1SCC(=O)Nc1ccccc1C(=O)NC1CC1`, the activation factor is 0.94.

Turning to `CC1=C(C(=O)NC2CC(C)(C)Cc3c2cnn3-c2ccc(C)cc2)OCCO1` (centres undefined), the activation factor is 1.1.

Take `OC(c1nc2ccc(F)cc2[nH]1)C(O)c1nc2ccc(F)cc2[nH]1` (centres undefined): the activation factor is 3.62 (active).

With `Cc1ccc(O)c(-c2cc(C(=O)NCc3ccccc3)[nH]n2)c1`, the activation factor was 2.06 (active).

With `CCCCN(CC(=O)NC(C)(C)C)C(=O)C(=O)Nc1ccc2c(c1)OCCO2`, the activation factor is 1.04.

Take `c1ccc2[nH]c(-c3nc4ccccc4[nH]3)nc2c1`: the activation factor is 2.1 (active).

For `O=C(c1cc(COc2c(F)cccc2F)on1)N1CCSCC1`, the activation factor is 1.07.

For `CN(c1ccccc1)S(=O)(=O)c1cccc(NC(=O)Cc2ccc(Cl)cc2)c1`, the activation factor was 1.01.

Consider `CN(C)C(=O)c1ccc(NC(=O)c2ccccc2-c2ccccc2)cc1`, for which the activation factor is 1.16.

Consider `Cc1cc(C)cc(N(CC(=O)Nc2c(C)n(C)n(-c3ccccc3)c2=O)S(C)(=O)=O)c1`, for which the activation factor is 0.988.

On to `O=C(N/N=C/c1ccc(Br)o1)c1cncc(Br)c1`, for which the activation factor was 1.05.

As to `CC(C)CC(N=C1NC(C)(C)Cc2ccccc21)C(=O)O` (centres undefined), the activation factor is 0.9.

With `CN(CCc1ccccn1)C(=O)CCC1CCCN(Cc2ccccc2OC(F)F)C1` (centres undefined), the activation factor was 1.17.

With `COc1cccc(/C=N/NC(=O)c2[nH]nc3c2CCc2ccccc2-3)c1O`, the activation factor was 2.64 (active).

For the molecule `CN1CCC(N(C)S(=O)(=O)c2ccc(NC(=O)c3cccc(C#N)c3)cc2)CC1`, the activation factor is 0.888.

Take `CCN=c1sc(C(=O)Nc2ccccc2)c(C)n1CC`: the activation factor was 1.04.

With `O=C(NCC(=O)N1CCC2(CC1)NCCc1[nH]cnc12)c1ccc(Br)cc1`, the activation factor is 1.11.

Turning to `O=C(COC(=O)/C=C/c1nc2ccccc2s1)Nc1ccccc1Oc1ccccc1`, the activation factor was 0.94.

As to `C1CC1Cc1noc(CN2CCN(CC3CC3)CC2)n1`, the activation factor was 1.06.

With `CCCCc1c(O)nc2n(c1=O)CCS2`, the activation factor is 0.971.

Take `Oc1cccc(/C=N/Nc2ccc(Cl)nn2)c1O`: the activation factor was 2.16 (active).

For `COc1ccc(NS(=O)(=O)c2ccc(Oc3c(C#N)cccc3C#N)cc2)cc1`, the activation factor is 1.1.

For the molecule `COc1ccc(C2CC(c3ccccc3)=NN2C(=O)CSc2nccc(=O)[nH]2)cc1` (centres undefined), the activation factor is 0.925.

Consider `Cc1cccc(NS(=O)(=O)c2cccc(C(=O)NNC(=O)c3ccccc3O)c2)c1`, for which the activation factor was 2.18 (active).

As for `Cc1ccc(C)c(NC(=O)c2cc(-c3cc(C)cc(C)c3O)n[nH]2)c1`, the activation factor is 1.49.

`C/C(=N\OC(=O)c1ccccc1)c1c(C)nc2cc(C)ccn12`: the activation factor is 1.06.

For the molecule `Cc1cc(C)c2c(-n3cccc3)c(NC(=O)OCc3ccccc3)sc2n1`, the activation factor is 1.11.

In the case of `CCCN=C1NC(=O)C(CC(=O)NCCc2ccc(OC)c(OC)c2)S1` (centres undefined), the activation factor was 1.04.

In the case of `CCCCC(=O)NNC(=S)NC(=O)C(c1ccccc1)c1ccccc1`, the activation factor is 1.36.

As for `COc1cccc(-c2cccc(NC(=O)C3CCN(C4CCC4)CC3)c2)c1`, the activation factor is 1.23.

For the molecule `Cc1ccc(S(=O)(=O)N/N=C(\c2ccccc2)C2CC2)cc1`, the activation factor was 1.3.

For the molecule `COc1ccc(N(CC(=O)NCCSCc2cccc(Cl)c2)S(C)(=O)=O)cc1`, the activation factor is 1.4.

For `CC(NCC(=O)Nc1cc(Cl)cc(Cl)c1)c1ccccc1` (centres undefined), the activation factor is 1.03.

In the case of `COc1ccc(C(=O)NC2CC(C)(C)Cc3c2cnn3-c2ccccc2)c(OC)c1` (centres undefined), the activation factor was 1.07.
